One test concerns the target Albumin (Bos taurus) (UniProt P02769). Description: bovine serum albumin binders on microarray, profiling panel, artefact control for SMM control protein annotation, biochemical, small-molecule microarray, Alexa647 label, 635/667 nm fluorescence (AID 1118).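 Also: score merges 667 nm emission intensity and signal-to-noise per printed compound spot.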 The following applies: BSA-A647 binding, fluorescence 635 nm, higher = more signal.
A short description of test [1]: small-molecule microarray binders of probe aXIP, primary screen, biochemical, NeuroSMM set, 635/667 nm fluorescence (AID 1119).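 Also: probe is the protein aXip251-270 applied at 1 µg/mL to compound-printed slides; binding of probe to printed compounds measured as 667 nm fluorescence plus signal to noise.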 The following applies: higher = more signal, called active from +8 up or from −8 down.
Test [2] in a line: small-molecule binders of probe aNOTCH3, primary screen, biochemical, small-molecule microarray, 635/667 nm fluorescence (AID 1120).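 Also: probe is a biotin-tagged antibody raised against NOTCH3 rather than NOTCH3 protein; score merges spot fluorescence near 667 nm with spot signal to noise.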 The following applies: higher = more signal.
Test [3] is described as follows: small-molecule binders of probe aNOTCH2, primary screen, biochemical, small-molecule microarray, 635/667 nm fluorescence (AID 1121).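 Also: score merges feature fluorescence read at 667 nm with its signal to noise.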 To be noted: higher = more signal.
In test [4] the target is Carbonic anhydrase 2 (Homo sapiens) (UniProt P00918). Description: CAII small-molecule binders, profiling panel, biochemical, small-molecule microarray, Alexa647-labelled CAII (AID 1122). The following applies: CAII-A647 binding fluorescence, higher = more signal.
A short description of test [5]: COS7 lysate on small-molecule microarray, probe aHis, 635 nm (AID 1123).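 Also: z-score combines 667nm fluorescence intensity with signal-to-noise per printed compound spot.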 To be noted: COS7 cell lysate, fluorescence, higher = more signal.
The nature of test [6]: compound binding in COS7 lysate, probe aLAP1, primary screen, cell lysate, small-molecule microarray (AID 1124).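 Also: lysate comes from COS7 cells expressing LAP1 and is applied at 0.3 µg/mL; score merges spot fluorescence near 667 nm with signal-to-noise over triplicate slides.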 To be noted: probe aLAP1, fluorescence, higher = more signal.
A further test relates to Sam68 (KHDRBS1). Briefly: Sam68 small-molecule binders, primary screen, biochemical, small-molecule microarray, 635 nm fluorescence (AID 1125).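 Also: score merges 667 nm channel intensity with signal to noise over triplicate slides.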 The following applies: small-molecule microarray binding, higher = more signal.
The subject of test [7] is Chordin-like protein 2 (CHRDL2). Description: CHRDL2 small-molecule binders, primary screen, biochemical, small-molecule microarray, 635 nm fluorescence (AID 1126).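 Also: printed compound slides probed with Chrdl2 protein at 4 µg/mL for 1 h at 4 C; score merges 667 nm emission intensity with signal to noise over three replicate slides.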 To be noted: small-molecule microarray binding, fluorescence 635 nm; higher = more signal.
The target of test [8] is Concanavalin-A (Canavalia ensiformis) (UniProt P02866). Briefly: ConA small-molecule binders, primary screen, artefact control for SMM control protein annotation, biochemical, small-molecule microarray, Alexa647 label, 635 nm (AID 1127).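 Also: z combines 667 nm emission intensity with signal-to-noise across three replicate slides.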 The following applies: ConA-A647 binding fluorescence, higher = more signal.
Chain of Concanavalin-A (Canavalia ensiformis) (P02866 whole entry, looked up): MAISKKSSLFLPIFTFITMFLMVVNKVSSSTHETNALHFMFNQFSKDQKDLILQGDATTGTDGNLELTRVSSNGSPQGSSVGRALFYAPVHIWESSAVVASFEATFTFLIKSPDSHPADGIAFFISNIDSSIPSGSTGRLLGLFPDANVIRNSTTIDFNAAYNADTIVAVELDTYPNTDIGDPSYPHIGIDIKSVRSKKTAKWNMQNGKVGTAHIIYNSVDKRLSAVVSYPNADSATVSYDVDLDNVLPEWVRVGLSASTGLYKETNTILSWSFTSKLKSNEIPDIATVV

Active and inactive are the calls of the source.

Chain of Albumin (Bos taurus) (P02769 whole entry, looked up): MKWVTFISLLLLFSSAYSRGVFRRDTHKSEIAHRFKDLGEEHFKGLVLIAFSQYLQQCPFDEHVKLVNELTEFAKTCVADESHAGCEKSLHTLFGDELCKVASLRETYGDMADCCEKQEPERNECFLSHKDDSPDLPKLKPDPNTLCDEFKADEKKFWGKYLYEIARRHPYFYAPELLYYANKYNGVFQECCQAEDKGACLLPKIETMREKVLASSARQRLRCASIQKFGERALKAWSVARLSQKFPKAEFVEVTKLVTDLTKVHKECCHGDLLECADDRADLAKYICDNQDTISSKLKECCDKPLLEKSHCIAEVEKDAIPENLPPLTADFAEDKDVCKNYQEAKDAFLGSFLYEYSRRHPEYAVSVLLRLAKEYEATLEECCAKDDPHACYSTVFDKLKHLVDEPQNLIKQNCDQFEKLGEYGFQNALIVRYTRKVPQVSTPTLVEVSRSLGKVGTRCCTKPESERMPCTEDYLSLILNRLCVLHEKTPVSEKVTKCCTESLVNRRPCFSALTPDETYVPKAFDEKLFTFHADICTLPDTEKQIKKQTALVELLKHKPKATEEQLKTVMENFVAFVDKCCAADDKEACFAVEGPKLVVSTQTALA

As to `CC(C)C[C@@H]1NC(=O)[C@@H]2C[C@H](C(=O)NCCCCCCNC(=O)CS)[C@H](c3ccc(O)cc3)N2C1=O`, the composite z-score in the test with Albumin (Bos taurus) is -0.025; in [2], 0.133; in test [3], -0.0817; in [4], 0.706; in [5] it was 1.91; in test [6], 0.655. Also, the composite z-score came to 1.28 in the test on Sam68 (KHDRBS1), 1.26 in [7] and 0.995 in [8]. Moreover, the composite Z-score in test [1] is 0.0101 (inactive).
Regarding `[N-]=[N+]=NCc1ccccc1[C@H]1OC(c2ccc(OCCCO)cc2)=N[C@@]1(Cc1ccccc1N=[N+]=[N-])C(=O)N1CCOCC1`, the composite z-score is 0.939 with Albumin (Bos taurus); 0.0159 in [2]; -0.0895 in test [3]; 0.676 in [4]; 2.57 in [5]; -0.14 in [6]. Also, the composite z-score in the test on Sam68 (KHDRBS1) was 1.3; in [7], -0.596; in test [8], 1.14. The composite Z-score in test [1] was 0.594 (inactive).
For the molecule `CC[C@@H](O[Si](C#C[Si](C(C)C)(C(C)C)C(C)C)(C(C)C)C(C)C)c1cn([C@H](C)c2ccccc2)nn1`, the composite z-score was -0.605 in the test with Albumin (Bos taurus); -0.016 in test [2]; -0.171 in test [3]; 0.0757 in test [4]; 0.365 in test [5]; 0.369 in test [6]. Also, the composite z-score was 0.71 in the test on Sam68 (KHDRBS1), 0.26 in test [7] and 0.364 in test [8]. Further, in [1], the composite Z-score was 0.515 (inactive).
As for `C=CCNC(=O)[C@@H]1[C@H]2C(=O)O[C@H](c3ccccc3)[C@H](c3ccccc3)N2[C@H](c2ccc(O)cc2)[C@@]12C(=O)Nc1ccc(C#CC3=CCCCC3)cc12`, the composite z-score in the test with Albumin (Bos taurus) is 0.543; in test [2], 1.22; in [3], -0.0857; in test [4], 0.676; in test [5] it was 1.69; in test [6] it was 1.24. For the same molecule, the composite z-score in the test on Sam68 (KHDRBS1) turned out to be 1.32; in [7], 0.334; in test [8] it was 1.04. In addition, in test [1], the composite Z-score was 0.986 (inactive).
Turning to `COC(=O)C(CC#Cc1ccc2c(c1)[C@]1(C(=O)N2)[C@H](C(=O)N2CCCCCCC2)[C@H]2C(=O)O[C@H](c3ccccc3)[C@H](c3ccccc3)N2[C@@H]1c1ccc(OCCO)cc1)C(=O)OC`, the composite z-score in the test with Albumin (Bos taurus) came out at 0.844; in [2] it was 2.18; in [3], 1.19; in test [4], 1.12; in [5] it was 5.47; in [6], 0.497. Also, the composite z-score with Sam68 (KHDRBS1) amounted to 1.33; in test [7], 1.57; in [8] it was 1.18. In test [1], the composite Z-score is 10.3 (active).
For `COCCOC(=O)N1C(=O)[C@@]2(c3cc(C#CCC(C(=O)OC)C(=O)OC)ccc31)[C@H](c1ccc(O)cc1)N1[C@H](c3ccccc3)[C@H](c3ccccc3)OC(=O)[C@H]1[C@@H]2C(=O)N1CCc2cc(OC)c(OC)cc2C1`, the composite z-score with Albumin (Bos taurus) is -0.0894; in test [2], 0.147; in test [3], -0.0166; in [4] it was 0.378; in test [5], 1.12; in test [6], 0.761. The composite z-score in the test with Sam68 (KHDRBS1) was 1.29; in test [7], 0.242; in test [8], 0.903. Moreover, the composite Z-score in [1] is -0.262 (inactive).
As to `C[C@@]1([C@@H](NS(=O)(=O)c2cccc3cccnc23)c2ccc(-c3ccccc3)cc2)C[C@H]1C1CCCCC1`, the composite z-score with Albumin (Bos taurus) stood at 0.533; in test [2] it was 0.314; in [3], 0.131; in test [4], 0.549; in test [5], 2.06; in test [6] it was 0.165. The values for the composite z-score (in the test with Sam68 (KHDRBS1); in test [7]; in [8]) were 0.292, -0.214 and 0.391, respectively. Further, in [1], the composite Z-score is -0.343 (inactive).
`C=CCNC(=O)[C@@H]1[C@H]2C(=O)O[C@H](c3ccccc3)[C@H](c3ccccc3)N2[C@H](c2ccc(OCCO)cc2)[C@@]12C(=O)Nc1ccc(C#CCNC(N)=O)cc12`: the composite z-score was 0.567 with Albumin (Bos taurus); -0.076 in test [2]; -0.13 in test [3]; 0.336 in test [4]; 0.813 in [5]; 0.268 in test [6]. Moreover, the values for the composite z-score (with Sam68 (KHDRBS1); in [7]; in test [8]) were 1.33, -0.822 and 0.6, respectively. The composite Z-score in test [1] is 0.0324 (inactive).
In the case of `COc1ccc(C(=O)Nc2cccc(CN3C(=O)[C@]4(O[C@H](CC(=O)N(CCO)Cc5ccccc5)[C@@H]([Si](C)(C)c5ccc(OC)cc5)[C@@H]4C)c4ccccc43)c2)cc1`, the composite z-score was -0.211 with Albumin (Bos taurus); 0.0141 in test [2]; -0.046 in test [3]; 0.325 in test [4]; 1.51 in test [5]; -0.0351 in test [6]. In addition, the values for the composite z-score (with Sam68 (KHDRBS1); in [7]; in test [8]) were 0.775, 0.972 and 0.762, respectively. In test [1], the composite Z-score is 0.264 (inactive).
As to `CC(C)c1ccc(NN2C(C(O)C3CCCCC3)C=CC3C(=O)N(c4ccccc4)C(=O)C32)cc1` (stereo not given), the composite z-score came to 0.98 in the test with Albumin (Bos taurus); 0.286 in [2]; 0.0836 in test [3]; 0.632 in test [4]; 1.78 in test [5]; 0.948 in test [6]. The composite z-score with Sam68 (KHDRBS1) is 1.31; in test [7], -0.261; in test [8] it was 1.14. For the same molecule, the composite Z-score in test [1] was 0.637 (inactive).
With `COc1ccc(C#Cc2ccc3c(c2)[C@]2(C(=O)N3)[C@H](c3ccccc3OCCO)N3[C@H](c4ccccc4)[C@H](c4ccccc4)OC(=O)[C@H]3[C@@H]2C(=O)NC[C@H](O)c2ccccc2)cc1`, the composite z-score in the test with Albumin (Bos taurus) is 0.579; in test [2] it was 0.11; in [3], -0.0942; in [4] it was 0.373; in [5], 1.98; in test [6], 0.359. For the same molecule, the figures for the composite z-score (with Sam68 (KHDRBS1); in test [7]; in test [8]) were 1.32, -0.0767 and 1.07, respectively. Also, in [1], the composite Z-score was -0.419 (inactive).
As to `COC(=O)c1ccc(OC)c(/C=C\CC(OC(=O)c2ccncc2)c2ccccc2)c1` (stereo not given), the composite z-score in the test with Albumin (Bos taurus) is -0.311; in test [2], -0.0077; in test [3] it was -0.168; in test [4] it was 0.387; in test [5], 0.0584; in [6] it was -0.304. The composite z-score with Sam68 (KHDRBS1) was -0.0077; in [7], 1.37; in [8] it was 0.535. Also, the composite Z-score in test [1] is 0.63 (inactive).
Regarding `O=C(c1ccccc1)N1Cc2ccccc2C[C@@]2(N=C(c3ccc(OCCCO)cc3)O[C@H]2c2ccccc2)C1=O`, the composite z-score with Albumin (Bos taurus) was -0.106; in [2], 0.0193; in test [3] it was -0.0876; in [4], 0.588; in test [5], 2.43; in test [6] it was 0.548. Besides, the figures for the composite z-score (in the test with Sam68 (KHDRBS1); in test [7]; in test [8]) were 1.3, 0.639 and 1.05, respectively. Besides, the composite Z-score in test [1] was 1.71 (inactive).
On to `CC(C)Cc1ccc(CN2CC[C@@H](NC(=O)c3ccccc3)C2)cc1`, for which the composite z-score in the test with Albumin (Bos taurus) is 0.767; in test [2], -0.129; in [3], -0.109; in [4], -0.0412; in test [5] it was -0.0414; in test [6], -0.0172. The composite z-score with Sam68 (KHDRBS1) was -0.252; in [7], 0.345; in test [8] it was -0.52. Moreover, the composite Z-score in test [1] was 0.196 (inactive).
For `COC(=O)[C@@]1(Cc2ccc(F)cc2)[C@@H]2C(=CC(=O)[C@H]2CC(=O)C(=O)N2CCCC2)CN1C(=O)c1ccccc1`, the composite z-score with Albumin (Bos taurus) was determined as 1.02; in [2], 1.24; in [3], 0.845; in test [4] it was 0.65; in [5], 3.14; in test [6], 0.805. Also, the figures for the composite z-score (in the test with Sam68 (KHDRBS1); in [7]; in test [8]) were 1.22, 0.484 and 0.455, respectively. For the same molecule, the composite Z-score in [1] is -0.131 (inactive).
